WT yeast gro inh – growth inhibition of WT strain, primary screen, mitochondrial fusion inhibitor project, WT and mutant strains, chemical genetic. inhibition, % at 10 µM. 2.1% of 190,000 active. mitochondrial fusion phenotypic screen. AID 1362, 2008; in the data active = inhibition above about 58%; tested in S. cerevisiae
PERK inhibitor – block of dimerizer-induced PERK translation repression, primary screen, PERK inhibitor project, CHO PERK-DD cells, SEAP luminescence, HTS | Eukaryotic translation initiation factor 2-alpha kinase 3 (Homo sapiens), Q9NZJ5 | CHO PERK-DD fusion, SEAP luminescence translation reporter | inhibition, % at 5.6 µM | 0.17% of 220,000 active;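 active = inhibition above the mean inhibition of all tested compounds plus 3 SD, set separately per screening campaign, cut at about 2.9% in these data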;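 also: PERK kinase domain activated by AP20187 dimerizer at 100 nM; 0% = DMSO with dimerizer and 100% = rapamycin at 8.4 µM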
Target sequence (Q9NZJ5 whole entry, looked up, the tested form may be a part): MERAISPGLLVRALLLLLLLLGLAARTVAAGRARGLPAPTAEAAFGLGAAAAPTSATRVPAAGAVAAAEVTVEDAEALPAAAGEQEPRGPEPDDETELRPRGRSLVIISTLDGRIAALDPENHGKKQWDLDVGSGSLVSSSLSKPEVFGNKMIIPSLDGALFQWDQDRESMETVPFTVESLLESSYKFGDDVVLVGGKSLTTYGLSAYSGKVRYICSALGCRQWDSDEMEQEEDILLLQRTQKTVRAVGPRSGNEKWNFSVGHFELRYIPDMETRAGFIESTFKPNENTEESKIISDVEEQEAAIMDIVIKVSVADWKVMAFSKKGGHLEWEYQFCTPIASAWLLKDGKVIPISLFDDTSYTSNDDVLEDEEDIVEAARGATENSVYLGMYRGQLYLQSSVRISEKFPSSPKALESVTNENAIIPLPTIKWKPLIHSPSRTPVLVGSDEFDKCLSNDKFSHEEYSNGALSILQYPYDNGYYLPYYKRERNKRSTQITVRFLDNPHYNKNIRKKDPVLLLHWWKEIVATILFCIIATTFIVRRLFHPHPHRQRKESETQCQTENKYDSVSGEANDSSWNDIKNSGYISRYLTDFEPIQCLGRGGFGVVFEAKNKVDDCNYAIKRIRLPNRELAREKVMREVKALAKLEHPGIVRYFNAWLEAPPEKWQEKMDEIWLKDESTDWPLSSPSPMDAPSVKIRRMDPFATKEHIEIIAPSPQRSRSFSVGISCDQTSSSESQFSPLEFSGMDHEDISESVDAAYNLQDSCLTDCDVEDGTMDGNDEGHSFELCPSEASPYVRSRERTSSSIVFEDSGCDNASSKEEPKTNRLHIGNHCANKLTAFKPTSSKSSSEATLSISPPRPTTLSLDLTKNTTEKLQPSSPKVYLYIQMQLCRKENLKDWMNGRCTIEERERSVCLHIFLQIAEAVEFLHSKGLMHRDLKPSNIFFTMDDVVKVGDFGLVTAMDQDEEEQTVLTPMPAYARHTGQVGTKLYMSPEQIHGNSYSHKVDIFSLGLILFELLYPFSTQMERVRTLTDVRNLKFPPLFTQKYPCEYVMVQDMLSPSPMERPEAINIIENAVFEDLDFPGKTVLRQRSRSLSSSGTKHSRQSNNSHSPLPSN
ROMK mod – ROMK potassium channel modulators, primary screen, cell-based, thallium flux, MLSMR library; 2% of 130,000 active; Tet-inducible ROMK, thallium flux fluorescence; actives lie on both sides; AID 1918, 2009; B-score at 10 µM;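 active = signal ratio slope over the read window, or its plate-corrected B-score, at least 3 SD from the plate mean, either direction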;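 also: B-score of the F/F0 ratio slope over 7 to 12 s after thallium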
Arbovirus inh – antivirals against arbovirus infection, primary screen, cell-based, full library, 10K replicate subset; arbovirus infection cell-based antiviral screen; 0.37% of 200,000 active; inhibition, % at 10 µM; in the data active = inhibition above about 30%
ROMK hit retest – ROMK channel modulator hit retest, confirmation, cell-based, thallium flux, duplicate, resupplied hits | shares compounds with ROMK mod | fluorescence ratio; active compounds read low | normalized thallium flux (F/F0 slope) at 10 µM | 54% of 3,000 active | AID 1917, 2009;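 active = Flux at 10 µM at least 3 SD below or above vehicle control mean in one or both replicates; inconclusive = no clear call, values can overlap the other calls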
An asterisk follows results filed as active; ? = inconclusive; / = no result given. Sampled rows, rich in hits. Any-hit rate of the full collection: about 3.3%.

SMILES	WT yeast gro inh	PERK inhibitor	ROMK mod	Arbovirus inh	ROMK hit retest
O=C(CNc1cccc2ccccc12)N/N=C/c1ccc[nH]1	/	-1	-0.045	/	/
CN1/C(=C\C=O)C(C)(C)c2ccccc21	8	0	0.44	18	/
COC(=O)Nc1nc2ccc(-c3n[nH]c(=O)c4ccccc34)cc2[nH]1	-7	0	2.8*	-9	?
CCN(CC(=O)NCc1cccs1)C(=O)c1cccc(S(=O)(=O)N2CCc3ccccc32)c1	-4	0	1.2	9	/
Cn1c(SCc2nnc3n2CCCCC3)nc2ccccc21	-7	0	/	-1	0.081
CCN(c1cccc(C)c1)c1nc2ccsc2c(=O)s1	9	-1	-0.63	2	/
CC(C)(C)c1nnc(NC(=O)NS(=O)(=O)c2ccccc2)s1	-13	1	/	7	/
O=c1nc(/C=C/c2cccn2-c2ccc([N+](=O)[O-])cc2)cc(C(F)(F)F)[nH]1	18	1	0.27	11	/
N#CC1=C(N)C(C#N)(C#N)C(c2ccc[nH]2)C2CCCC=C12 (stereo not drawn)	-15	1	-6.5*	14	0.053*
Cc1cc2oc(=O)cc(Cn3ccnc3)c2cc1C	11	1	-6.3*	9	0.077
O=C(O)c1cc(-c2ccc(O)cc2)on1	5	0	-0.17	-3	/
COC(=O)c1ccccc1NC(=O)CC#N	-20	1	/	7	0.073
O=C(Nc1cccnc1)c1cc(-c2ccccc2O)on1	/	0	3*	/	?
CCOC(=O)CSC1=NC(=O)/C(=C\c2ccc(OC(C)=O)cc2)S1	9	0	/	-3	0.04*
COc1ccccc1CC(=O)Nc1ccc2nc(C)sc2c1	9	0	/	8	/
COc1cc(NC(=S)Nc2ccc(S(=O)(=O)N3CCOCC3)cc2)cc(OC)c1OC	-11	0	-0.034	7	/
Oc1ccc2cc(Br)ccc2c1CN1CCCC1	12	0	-0.52	23	0.064*
O=C(O)CCN1C(=O)/C(=C\c2cccc(OCC(=O)Nc3ccc(Cl)cc3)c2)SC1=S	/	1	/	/	0.053*
CCCN(C(=O)c1cccs1)c1nnc(-c2ccncc2)s1	2	0	-0.97	10	/
COc1ccc(C(CNC(=O)c2cccc(N(C)C)c2)N2CCCC2)cc1 (stereo not drawn)	2	0	/	-7	/
Cc1nc2cc(F)ccc2n1C1CCN(S(=O)(=O)c2ccccc2)CC1	4	-1	-6.1*	-10	?
Clc1ccccc1/C=N/NC1=Nc2cccc3cccc1c23	11	0	/	-33	/
Cc1ccc(Cn2c(CN3CCOCC3)nc3c2c(=O)n(C)c(=O)n3C)cc1	5	-1	/	0	/
Cc1ccc(C(=O)c2cc([N+](=O)[O-])ccc2N2CCCCC2)c(C)c1	52	0	2.7*	-11	0.083
COc1ccc(-c2nc(CN3CCC(C(=O)N4CCc5ccccc54)CC3)c(C)o2)cc1OC	4	0	/	3	?
SMILES	WT yeast gro inh	PERK inhibitor	ROMK mod	Arbovirus inh	ROMK hit retest
CCN1CN(Cc2ccco2)CNC1=S	-10	2	-0.0082	12	/
O=C(O)c1cccc(N/N=C/C2=C(Cl)c3cc(Cl)ccc3SC2)c1	94*	2	0.76*	46*	0.08
CC(C)(C)NC(=O)C1Cc2ccccc2CN1C(=O)Nc1ccccc1Cl (stereo not drawn)	1	0	/	4	/
CCn1nnnc1NCc1ccc(N2CCCC2)cc1	-4	1	0.022	1	/
COc1ccc(OC)c(NC(=O)c2cccc(S(=O)(=O)N(Cc3ccccc3)c3ccccc3OC)c2)c1	11	-1	/	-1	0.078
CCCCOC(=O)CCNc1n[nH]c(=O)[nH]c1=O	16	1	/	-1	0.087
CCCS(=O)(=O)N1CCCC(C(=O)c2ccccc2OC)C1 (stereo not drawn)	-8	-1	1.2	-7	/
CC1CCN(CCCNC(=O)c2ccc(CSCc3cccc(Cl)c3)o2)CC1	-1	-1	-4.2*	-8	0.053*
CCOC(=O)C1=C(CS(=O)(=O)c2ccccc2)NC(=O)NC1c1ccccc1 (stereo not drawn)	-2	2	/	-1	/
COc1cc2c(cc1NC(=O)c1cccc(S(=O)(=O)N(C)C)c1)oc1ccccc12	1	-1	-0.077	-25	/
O=C(O)C1CC=CCC1C(=O)c1ccccc1 (stereo not drawn)	1	1	3.4*	7	0.081
O=C(NCc1cccnc1)c1ccc(Cl)c(S(=O)(=O)Nc2ccccc2C(=O)NCc2cccnc2)c1	-9	0	0.4	3	/
Cc1ccc(C(=O)N/C(=C\c2ccc(-c3ccc(Br)cc3)o2)C(=O)NCCCN(C)C)cc1	3	1	-3.7*	-29	0.048*
CCN(CC)C(=O)CCSc1nnc(-c2ccco2)o1	-18	0	1.3	-6	0.073
O=C(Cn1cc(S(=O)(=O)N2CCN(c3ccccc3F)CC2)c2ccccc2c1=O)NCCCN1CCCCCC1	-8	1	-1.5	-27	/
S=C(CN1CCCC1=S)NCCc1ccccc1	/	1	/	/	0.078
Cc1cccc(C(=O)NCC(=O)Nc2ccc(S(=O)(=O)Nc3nc(C)cc(C)n3)cc2)c1	2	0	1.3	-1	/
CCOC(=O)Cc1csc(NC(=O)c2c(O)c3c(n(CC(C)C)c2=O)CCCC3)n1	/	-1	-0.08	/	/
CCOc1cc(/C=N/NC(=O)c2ccc(-c3csc(Nc4ccc(C)cc4)n3)cc2)ccc1OCC(=O)O	3	2	3.3*	-13	?
O=S(=O)(NC1CCN(Cc2ccccc2)CC1)c1ccc2ccccc2c1	40	1	-3.5*	-1	0.064*
Cn1c(C2CCCCC2)nc2c1c(=O)[nH]c(=O)n2Cc1ccccc1	18	-1	3.2*	-1	0.098*
O=C1NC(c2ccccc2)=C(c2ccc3ccccc3n2)C(c2ccc(F)cc2)N1 (stereo not drawn)	1	0	-3*	3	0.076
COc1ccc(Cl)cc1NC(=O)CN1CCC(n2nnc3cc(C)ccc32)CC1	0	-1	-0.86	-8	/
O=c1c([N+](=O)[O-])cc(C(F)(F)F)cn1Cc1c(Cl)cccc1Cl	-7	3.3*	/	1	0.073
CCCCOC(=O)Cn1c(=O)c2c(nc3n2CCCCN3c2ccc(C)cc2)n(C)c1=O	4	-1	/	-39	0.061*
COc1ccc(C2CC(C)(c3ccc(OC)cc3)Nc3ccccc3N2)cc1 (stereo not drawn)	/	2	/	/	0.087
Cc1ccc(/C(O)=C/C(=O)C(=O)NC23CC4CC(CC(C4)C2)C3)cc1	/	1	/	/	/
COc1ccc(NC(=O)C2CCC(CNc3c(N4CCCCC4)c(=O)c3=O)CC2)cc1OC (stereo not drawn)	-6	0	/	-3	/
CN1CCN(c2ccccc2NC(=O)COc2ccccc2)CC1	-16	-1	-0.52	15	/
CCCn1c(SCC(=O)Nc2ccccc2N2CCCCC2)nc2c1c(=O)n(C)c(=O)n2C	2	-1	-2.6*	-6	0.064*
